In PubChem BioAssay:
Activity calls are given as the source filed them.

Assays:
[1] = system: Plasmodium falciparum Sir2 (PF13_0152, Sir2A); assay: pfSir2 binders on small-molecule microarrays, primary screen, biochemical, small-molecule microarray, 635 nm fluorescence (AID 1098); details: small-molecule microarray binding, fluorescence 635 nm; higher = more signal;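 note: score merges spot fluorescence intensity with its signal-to-noise ratio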
[2] = small-molecule microarray binders of probe aDKK1, primary screen, biochemical, biotinylated probe, 635/667 nm fluorescence (AID 1099); details: higher = more signal;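 note: score merges 667nm spot fluorescence with signal to noise across triplicate slides; reference of the scale not given here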
[3] = small-molecule microarray binders of probe aCHRDL2, primary screen, biochemical, biotinylated probe, 635/667 nm fluorescence (AID 1100); details: higher = more signal
[4] = splicing luciferase reporter signal modulators, primary screen, spliceosome inhibition project, cell-based, HEK293, splice +/- reporter (AID 1101); details: luminescence, 24 h, higher = more signal, called active from +8 up or from −8 down;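 note: HEK293 cells carrying a splicing-competent luciferase reporter gene; test concentration not given here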
[5] = target: Fibroblast growth factor 10 (Homo sapiens) (UniProt O15520); assay: FGF10 binders on small-molecule microarrays, primary screen, biochemical, small-molecule microarray, 635 nm fluorescence (AID 1102); details: FGF10 binding, fluorescence 635 nm, higher = more signal
[6] = system: glycogen synthase kinase-3 (GSK3A per assay name; protocol says GSK3B); assay: GSK3 binders on small-molecule microarrays, primary screen, biochemical, small-molecule microarray, 635 nm fluorescence, GSK3A (AID 1103); details: small-molecule microarray binding, fluorescence 635 nm; higher = more signal; note: the record names both GSK3A and GSK3B
[7] = target: Epidermal growth factor receptor (Homo sapiens) (UniProt P00533); assay: EGFR binders on small-molecule microarrays, primary screen, biochemical, small-molecule microarray, 635 nm fluorescence (AID 1104); details: EGFR binding, higher = more signal;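 note: score merges 667 nm emission intensity with spot signal to noise over triplicate slides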
[8] = target: Follistatin-related protein 3 (Homo sapiens) (UniProt O95633); assay: FSTL3 binders on small-molecule microarrays, primary screen, biochemical, small-molecule microarray, 635 nm fluorescence (AID 1105); details: FSTL3 binding, higher = more signal;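 note: score merges emission near 667 nm and signal to noise per printed spot across three slides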
[9] = target: Dickkopf-related protein 1 (Homo sapiens) (UniProt O94907); assay: DKK1 binders on small-molecule microarrays, primary screen, biochemical, small-molecule microarray, 635 nm fluorescence scan (AID 1106); details: DKK1 binding, higher = more signal;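 note: score merges emission near 667 nm with signal to noise over three replicate slides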
[10] = system: Inhibin beta A chain (activin A); assay: INHBA (activin A) binders on microarrays, primary screen, biochemical, small-molecule microarray, 635 nm fluorescence scan (AID 1107); details: small-molecule microarray binding, higher = more signal;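 note: mouse activin A protein probed at 4.33 µg/mL on printed slides; score merges bound-protein fluorescence near 667 nm with spot signal-to-noise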

Dickkopf-related protein 1 (Homo sapiens), sequence (O94907 whole entry, looked up): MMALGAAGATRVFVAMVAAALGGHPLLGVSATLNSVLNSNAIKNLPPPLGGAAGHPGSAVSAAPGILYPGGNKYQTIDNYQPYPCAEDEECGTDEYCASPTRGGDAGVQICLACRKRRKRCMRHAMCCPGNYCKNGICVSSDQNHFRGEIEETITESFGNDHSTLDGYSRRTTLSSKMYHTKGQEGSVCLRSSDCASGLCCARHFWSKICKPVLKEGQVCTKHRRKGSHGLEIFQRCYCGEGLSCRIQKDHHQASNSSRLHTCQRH
Epidermal growth factor receptor (Homo sapiens), sequence (P00533 whole entry, looked up): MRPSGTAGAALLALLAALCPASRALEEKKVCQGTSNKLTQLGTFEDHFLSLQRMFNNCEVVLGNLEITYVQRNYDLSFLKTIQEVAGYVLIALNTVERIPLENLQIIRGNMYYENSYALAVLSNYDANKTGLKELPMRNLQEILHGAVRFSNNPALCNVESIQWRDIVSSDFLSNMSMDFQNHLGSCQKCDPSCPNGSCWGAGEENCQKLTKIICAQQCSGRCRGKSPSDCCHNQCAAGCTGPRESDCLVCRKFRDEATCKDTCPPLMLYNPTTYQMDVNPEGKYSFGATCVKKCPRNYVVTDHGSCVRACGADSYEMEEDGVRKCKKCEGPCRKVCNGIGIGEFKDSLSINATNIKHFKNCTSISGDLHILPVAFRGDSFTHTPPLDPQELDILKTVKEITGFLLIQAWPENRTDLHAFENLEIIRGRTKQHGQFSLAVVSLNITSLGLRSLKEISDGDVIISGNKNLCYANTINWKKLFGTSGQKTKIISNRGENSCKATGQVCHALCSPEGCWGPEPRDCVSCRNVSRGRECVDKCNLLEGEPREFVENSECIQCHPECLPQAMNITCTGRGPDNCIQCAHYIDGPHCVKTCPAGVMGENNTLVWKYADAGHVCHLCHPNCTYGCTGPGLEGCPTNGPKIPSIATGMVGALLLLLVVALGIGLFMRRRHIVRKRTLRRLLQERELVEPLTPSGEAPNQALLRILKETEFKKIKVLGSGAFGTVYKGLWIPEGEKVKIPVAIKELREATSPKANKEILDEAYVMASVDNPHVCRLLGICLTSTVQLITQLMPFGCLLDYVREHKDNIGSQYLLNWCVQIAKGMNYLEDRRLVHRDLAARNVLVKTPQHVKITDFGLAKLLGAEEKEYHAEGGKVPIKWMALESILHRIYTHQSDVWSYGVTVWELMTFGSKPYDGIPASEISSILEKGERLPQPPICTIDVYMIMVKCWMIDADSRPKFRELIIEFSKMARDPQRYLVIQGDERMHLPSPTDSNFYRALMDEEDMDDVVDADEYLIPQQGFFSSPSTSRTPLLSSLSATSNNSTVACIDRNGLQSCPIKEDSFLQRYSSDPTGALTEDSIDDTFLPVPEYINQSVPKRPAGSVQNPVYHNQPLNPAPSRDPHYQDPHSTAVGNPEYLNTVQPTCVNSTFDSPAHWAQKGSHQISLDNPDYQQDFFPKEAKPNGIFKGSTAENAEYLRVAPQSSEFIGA
Fibroblast growth factor 10 (Homo sapiens), sequence (O15520 whole entry, looked up): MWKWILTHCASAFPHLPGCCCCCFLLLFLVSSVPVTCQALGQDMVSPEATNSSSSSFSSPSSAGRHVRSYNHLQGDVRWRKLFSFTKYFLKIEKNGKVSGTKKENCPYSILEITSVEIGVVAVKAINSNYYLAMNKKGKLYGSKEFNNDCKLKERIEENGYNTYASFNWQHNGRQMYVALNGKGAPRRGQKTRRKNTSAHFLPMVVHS
Follistatin-related protein 3 (Homo sapiens), sequence (O95633 whole entry, looked up): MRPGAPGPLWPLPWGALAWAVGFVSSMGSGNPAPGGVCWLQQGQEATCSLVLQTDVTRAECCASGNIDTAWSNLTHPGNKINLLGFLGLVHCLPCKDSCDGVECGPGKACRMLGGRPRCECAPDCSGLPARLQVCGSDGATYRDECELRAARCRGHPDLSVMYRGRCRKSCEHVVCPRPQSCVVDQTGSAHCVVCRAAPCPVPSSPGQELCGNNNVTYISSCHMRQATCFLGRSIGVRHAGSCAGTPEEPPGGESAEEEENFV

SMILES | composite z-score [1] | composite z-score [2] | composite z-score [3] | z-score [4] | composite z-score [5] | composite z-score [6] | composite z-score [7] | composite z-score [8] | composite z-score [9] | composite z-score [10]
COc1ccc(CCN2C(=O)[C@@]3(c4ccc([N+](=O)[O-])cc4)CC(=O)N(C4CCCCC4)[C@@H]3c3ccc(CO)cc32)cc1 | 0.582 | 0.274 | 0.181 | -0.0884 (inactive) | 0.586 | 0.711 | -0.267 | 1.2 | 1.48 | 0.889
COCCCN1C(=O)[C@@]2(c3ccc([N+](=O)[O-])cc3)CC(=O)N(C3CCCCC3)[C@@H]2c2ccc(CO)cc21 | 0.555 | -0.24 | -0.319 | -0.237 (inactive) | 0.301 | 0.237 | -0.0732 | 0.593 | 0.3 | 0.717
COC(=O)[C@@]1(Cc2ccc(OC)cc2)[C@H]2c3cc(C(=O)N(C)C)n(Cc4cccc5ccccc45)c3C[C@H]2CN1C(=O)c1ccccc1 | 0.971 | 1.8 | 0.771 | -3.61 (inactive) | 1.04 | 0.329 | 0.671 | 0.553 | 0.208 | 0.537
O=C1c2ccccc2[C@](Cc2ccccc2I)(C(=O)NC2CC2)[C@H](c2ccc(CO)cc2)N1C1CCCCC1 | 1.19 | -0.809 | -0.589 | -0.578 (inactive) | 0.724 | 1.33 | 0.543 | 1.05 | 0.529 | 0.435
O=C1[C@H]2C=C(Br)[C@H](C[C@@H]2OCCCCO)[C@@]12CO2 | 1.02 | -0.257 | -0.504 | -0.238 (inactive) | 0.177 | 0.0613 | 0.224 | -0.0883 | 0.438 | 0.646
C=C(C)C1C(=C)CN([C@H](CO)c2ccccc2)C1=O (stereo not given in full) | 1.35 | -0.172 | 0.22 | -0.622 (inactive) | -0.0267 | -0.599 | -0.476 | -0.0684 | -0.153 | 1.36
COC(=O)[C@@]1(Cc2ccccc2)[C@H]2c3cc(C(=O)N(C)C)n(CCSCCO)c3C[C@H]2CN1C(=O)c1ccccc1 | 0.751 | 0.692 | 0.829 | -1.48 (inactive) | 0.3 | -0.205 | -0.348 | -0.353 | -0.772 | 0.442
CCCCN1CC=CC23O[C@@H]4/C=C\CCC(C)OC(=O)C4[C@H]2C(=O)N(CCCCCO)[C@@H]3C1=O (stereo not given in full) | 0.0665 | -0.267 | 0.421 | -0.259 (inactive) | -1.28 | -0.577 | -0.762 | -0.668 | -1.41 | -0.323
Cc1ccc(S[C@]2(C(=O)NCC(C)C)CC(=O)N(Cc3cc(C(F)(F)F)cc(C(F)(F)F)c3)[C@@H]2c2ccc(CO)cc2I)cc1 | -0.313 | 0.75 | 1.39 | -0.0957 (inactive) | -0.755 | -1.16 | -1.78 | -0.615 | -2.14 | 0.923
CN(C)CCCNC(=O)[C@@]1(C)c2ccccc2C(=O)N(Cc2cc(F)cc(C(F)(F)F)c2)[C@H]1c1ccc(CO)cc1 | 1.34 | -0.226 | 0.682 | -0.249 (inactive) | -1.23 | -0.465 | -1.63 | -1.19 | -0.878 | 0.376
O=C1O[C@H](c2ccccc2)[C@H](c2ccccc2)N2[C@H]1[C@@H](C(=O)N1CCN(c3ncccn3)CC1)[C@]1(C(=O)Nc3ccc(C#CC4=CCCCC4)cc31)[C@H]2c1ccc(O)cc1 | 0.789 | -0.0869 | 0.566 | -0.725 (inactive) | 0.76 | 0.754 | 0.442 | 0.738 | -0.0441 | -0.0074
CC(C)N1C(=O)c2ccccc2[C@](C)(C(=O)NCc2ccccc2)[C@@H]1c1ccc(CO)cc1 | 0.758 | 0.234 | 0.849 | 0.0799 (inactive) | -0.44 | -0.329 | -0.587 | -0.615 | -1.16 | 0.288
CCOC(=O)C[C@H]1[C@H](OC(=O)c2ccc(C(=O)c3ccccc3)cc2)[C@@H](NC(=O)c2ccc(-c3ccccc3)cc2)c2cc(OCCCO)ccc2N1C(=O)c1ccccc1 | 0.82 | -0.222 | -0.387 | 0.475 (inactive) | 0.994 | 0.477 | 0.515 | 0.723 | 0.321 | -0.144
C=CCNC(=O)[C@H]1[C@@H]2C(=O)O[C@@H](c3ccccc3)[C@@H](c3ccccc3)N2[C@@H](c2ccccc2OCCO)[C@]12C(=O)Nc1ccc(C#CC3=CCCCC3)cc12 | 1.28 | -0.22 | 0.317 | -2.23 (inactive) | 1.27 | 1.3 | 0.48 | 1.24 | 0.646 | 1.17
CN(C)CCCNC(=O)[C@@]1(c2ccc([N+](=O)[O-])cc2)CC(=O)N(C2CCCCC2)[C@@H]1c1ccc(CO)cc1I | 1.12 | -0.116 | 0.736 | -3.68 (inactive) | -0.341 | 1.28 | -0.0949 | 0.381 | -0.212 | 0.462
O=C1O[C@H](c2ccccc2)[C@H](c2ccccc2)N2[C@H]1[C@@H](C(=O)Nc1nc3ccccc3s1)[C@]1(C(=O)Nc3ccc(C#CC4(O)CCCCCC4)cc31)[C@H]2c1ccc(OCCO)cc1 | 1.17 | 0.507 | 0.531 | 0.053 (inactive) | 1.24 | 1.02 | 0.662 | 0.714 | 0.525 | 0.523
